Rab9 prom act: qHTS Assay for Rab9 Promoter Activators. Huh7 Rab9 promoter-luciferase reporter, luminescence, 24 h. Potency, µM (top dose mostly 9.22 µM), for the others: at the top dose activation, negative = inhibition, most hits filed as activators. 2.8% of 320,000 active; also: % of control where 0% means no effect; nearly all actives have a fitted effect of over 60% in size
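Huh7 cells stably carrying Rab9 promoter–luciferase reporter, plated 1500 cells/well, compound added after 2 h and incubated 24 h at 37 °C; luciferase luminescence then read after 10 min with detection reagent.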
FLuc counter: qHTS profiling assay for firefly luciferase inhibitor/activator using purifed enzyme and Km concentrations of substrates (counterscreen for miR-21 project) | Luciferin 4-monooxygenase (Photinus pyralis), P08659 | purified FLuc, Km substrates, luminescence inhibition | Potency, µM (top dose mostly 57.5 µM), for inactives: at the highest dose activity change, negative = inhibition, hits mostly inhibitors | 6.9% of 360,000 active;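 also: plate controls were vehicle for no effect and reference inhibitor for full effect; nearly all actives have a fitted effect of over 55% in size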
Target sequence (P08659 whole entry, looked up): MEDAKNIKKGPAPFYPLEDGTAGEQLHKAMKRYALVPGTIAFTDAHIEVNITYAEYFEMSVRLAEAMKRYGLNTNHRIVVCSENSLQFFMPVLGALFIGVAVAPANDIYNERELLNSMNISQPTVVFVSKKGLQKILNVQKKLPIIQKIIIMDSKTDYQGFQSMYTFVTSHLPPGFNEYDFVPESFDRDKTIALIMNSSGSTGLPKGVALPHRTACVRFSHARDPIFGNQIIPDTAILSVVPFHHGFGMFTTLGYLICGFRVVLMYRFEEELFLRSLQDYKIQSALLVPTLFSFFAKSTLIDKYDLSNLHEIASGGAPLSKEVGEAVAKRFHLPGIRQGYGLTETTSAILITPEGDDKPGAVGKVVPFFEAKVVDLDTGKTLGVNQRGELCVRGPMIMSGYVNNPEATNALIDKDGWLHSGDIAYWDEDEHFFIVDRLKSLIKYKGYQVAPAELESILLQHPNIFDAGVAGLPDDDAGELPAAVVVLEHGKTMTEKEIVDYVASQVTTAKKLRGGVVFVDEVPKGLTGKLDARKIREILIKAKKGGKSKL
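Biochemical qHTS of compounds, final roughly 60 µM downward over six points, against 10 nM purified firefly luciferase using Km concentrations of substrates (10 uM D-luciferin, 10 uM ATP) in Tris acetate pH 7.5 buffer; luminescence output.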
NPC1 prom act: qHTS Assay for NPC1 Promoter Activators; Huh7 NPC1 promoter luciferase reporter, 24 h; Potency, µM (highest dose often 9.22 µM), for inactives: top-dose activation, actives largely listed as activators; 2.4% of 320,000 active; AID 485313, 2010; also: % of control where 0% means no effect; nearly all actives have a fitted effect of over 60% in size
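Readout is luciferase luminescence, reflecting NPC1 promoter activation in stably transfected Huh7 cells after 24 h compound exposure at 37 °C in reduced-serum medium with 10% FBS.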
ELG1 genotoxic: qHTS screen for small molecules that induce genotoxicity in human embryonic kidney (HEK293T) cells expressing luciferase-tagged ELG1; HEK293T ELG1-luciferase reporter, luminescence, 16 h; 1.3% of 330,000 active; Potency, µM (highest dose often 46 µM), without a hit: at the highest dose activity change, positive = activation, most hits filed as activators; also: % of control where 0% means no effect; nearly all actives have a fitted effect of over 60% in size
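Screening used a luciferase reporter fused to human ELG1 in HEK293T cells. Luminescence was read on a CCD plate imager after 16 hr exposure and 30 min ONE-Glo incubation.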
SMN2 splice enh: qHTS Assay for Enhancers of SMN2 Splice Variant Expression. HEK293 SMN2-luciferase splicing reporter, luminescence, 30-36 h. Potency, µM (doses to about 46.1 µM), for inactives: top-dose activity change, positive = activation, hits mostly activators. 2.8% of 210,000 active. AID 1458, 2008; also: % of control where 0% means no effect; nearly all actives have a fitted effect of over 55% in size
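HEK293 cells carry an SMN2 minigene-luciferase reporter in which exon 7 inclusion puts luciferase in frame. Cells were seeded at 2000 cells/well, attached for 10-12 hours, then exposed to compounds for 30-36 hours at 37C before ONE-Glo luminescence.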
Starred values were filed as active, the others as inactive; [ ] = another dose, or the depositor's remark. A selection: hits, their analogues and other compounds. The true share with any hit is near 7.4%. Calls follow the shape of the dose curve; as a rule, active = well fitted curve in the direction sought with a large enough effect; inconclusive = small, poorly fitted or top-dose-only effect, or another doubt; inactive = no such curve, though single readings can be large; an effect the other way counts as inactive or inconclusive. Potency is read from the fitted curve at half-maximal effect.

How did CC(=O)c1ccc(NC(=O)c2cc(CC(C)C)on2)cc1 do in these assays?
Rab9 prom act: 0.3%; FLuc counter: inconclusive; NPC1 prom act: 5.0%; ELG1 genotoxic: 18.4µM*; SMN2 splice enh: -0.2%

How did O=C(NNc1c(F)c(F)cc(F)c1F)c1cc2ccccc2oc1=O do in these assays?
Rab9 prom act: 3.16µM*; FLuc counter: inconclusive; NPC1 prom act: inconclusive; ELG1 genotoxic: inconclusive; SMN2 splice enh: 22.0%

What do the screens show for `OC(c1ccc(Cl)cc1)(c1ccc(Cl)cc1)C(Cl)(Cl)Cl`?
SMN2 splice enh: 0.6%

What do the screens show for `BrC(Br)Br`?
SMN2 splice enh: 2.9%

Results for Cc1ccc(CNC(=O)c2ccccc2NC(=O)c2nsc3ccccc23)cc1 ?
FLuc counter: 16.9µM*

Results for CCCCSc1nc2c(cnn2-c2ccccc2)c(=O)n1N ?
Rab9 prom act: 1.78µM*; FLuc counter: 6.75µM*; NPC1 prom act: 2.82µM*; ELG1 genotoxic: inconclusive; SMN2 splice enh: 10µM*

Results for Cc1cc(C)c(NC(=O)C2CC3CCC2C3)c(C)c1 (centres undefined) ?
Rab9 prom act: 13.7%; FLuc counter: inconclusive; NPC1 prom act: 5.5%; ELG1 genotoxic: 15.0%

Results for Cc1c(C(=O)N2CCOCC2)sc2nc(-c3ccccc3)cn12 ?
Rab9 prom act: 2.51µM*; FLuc counter: 16.9µM*; NPC1 prom act: 3.98µM*; ELG1 genotoxic: inconclusive; SMN2 splice enh: inconclusive

What do the screens show for `O=C=NC1CCCCC1`?
SMN2 splice enh: 8.4%

Results for CCN(CC)C(=O)c1ccc(NC(=O)c2c(C)noc2C)cc1 ?
Rab9 prom act: -1.9%; FLuc counter: 3.1%; NPC1 prom act: -0.5%; ELG1 genotoxic: 4.9%

Results for COc1cc2[nH]c(=O)n(Cc3ccc(C(=O)NC4CCCC4)cc3)c(=O)c2cc1OC ?
Rab9 prom act: -1.0%; FLuc counter: 6.5%; NPC1 prom act: -0.7%; ELG1 genotoxic: inconclusive; SMN2 splice enh: -3.3%

What do the screens show for `CN1CCN(C(=O)COc2ccc3ccccc3c2)CC1`?
Rab9 prom act: 15.5%; FLuc counter: 0.5%; NPC1 prom act: 4.2%; ELG1 genotoxic: 13.2%

How did C[C@@H]1CC[C@@]2(OC1)O[C@H]1[C@@H](O)[C@H]3[C@@H]4CC[C@H]5C[C@@H](O[C@@H]6O[C@H](CO)[C@H](O[C@@H]7O[C@H](CO)[C@@H](O)[C@H](O[C@@H]8OC[C@@H](O)[C@H](O)[C@H]8O)[C@H]7O[C@@H]7O[C@H](CO)[C@@H](O)[C@H](O[C@@H]8O[C@H](CO)[C@@H](O)[C@H](O)[C@H]8O)[C@H]7O)[C@H](O)[C@H]6O)[C@H](O)C[C@]5(C)[C@H]4CC[C@]3(C)[C@H]1[C@@H]2C do in these assays?
SMN2 splice enh: -30.3%

How did CC(=O)c1ccc(OC(=O)N(C)c2ccccc2)cc1 do in these assays?
Rab9 prom act: inconclusive; FLuc counter: -17.7%; NPC1 prom act: inconclusive; ELG1 genotoxic: inconclusive; SMN2 splice enh: 15.8µM*

Results for CC(Cc1ccccc1)NC(=O)/C=C/C(=O)O (centres undefined) ?
Rab9 prom act: -1.7%; FLuc counter: -6.1%; NPC1 prom act: -0.2%; ELG1 genotoxic: 0.2%; SMN2 splice enh: 3.4%

How did CN(C)C(=O)Oc1cccc(NC(=O)c2ccccc2C(F)(F)F)c1 do in these assays?
Rab9 prom act: -2.2%; FLuc counter: -2.2%; NPC1 prom act: -1.2%; ELG1 genotoxic: -1.2%

How did c1ccc(C2CO2)cc1 (centres undefined) do in these assays?
SMN2 splice enh: 6.7%

What do the screens show for `Nc1ccccc1-c1ccccc1`?
SMN2 splice enh: -6.7%

How did O=c1cc(-c2ccc(O)c(O)c2)oc2cc(O)cc(O)c12 do in these assays?
Rab9 prom act: -12.1%; FLuc counter: 23.9µM*; NPC1 prom act: 1.0%; ELG1 genotoxic: inconclusive; SMN2 splice enh: 8.91µM*

How did N#Cc1c(/N=C/c2ccc(O)cc2O)sc2c1C1CCN2CC1 do in these assays?
Rab9 prom act: 3.7%; FLuc counter: 6.01µM*; NPC1 prom act: -3.9%; ELG1 genotoxic: 7.8%; SMN2 splice enh: -13.7%[1.84 µM]

Results for O=c1[nH]c(=O)n(-c2ccccc2F)c(O)c1/C=C1\C=Nc2ccccc21 ?
Rab9 prom act: -9.1%; FLuc counter: 16.9µM*; NPC1 prom act: -1.4%; ELG1 genotoxic: 14.4%

What do the screens show for `N[C@H](Cc1ccccc1)c1nn[nH]n1`?
SMN2 splice enh: 7.3%[9.22 µM]

How did COc1cccc(N=Nc2c(O)[nH]c(=S)[nH]c2=O)c1 do in these assays?
Rab9 prom act: inconclusive; FLuc counter: 13.5µM*; NPC1 prom act: 21.1%; ELG1 genotoxic: inconclusive

How did Cc1cccc(N)c1C do in these assays?
SMN2 splice enh: 17.1%

Results for CC(Cc1ccccc1)NC(=O)c1ccc(N)cc1 (centres undefined) ?
Rab9 prom act: 3.55µM*; FLuc counter: 21.3µM*; NPC1 prom act: 3.16µM*; ELG1 genotoxic: inconclusive

What do the screens show for `Cc1cc2oc(=O)cc(-c3cc4ccccc4o3)c2cc1OC(=O)N(C)C`?
Rab9 prom act: -4.6%; FLuc counter: 2.4%; NPC1 prom act: -13.4%; ELG1 genotoxic: 1.1%

Results for COc1ccc(N=Nc2c(O)[nH]c(=S)[nH]c2=O)cc1 ?
Rab9 prom act: 1.78µM*; FLuc counter: 6.01µM*; NPC1 prom act: 1.58µM*; ELG1 genotoxic: inconclusive; SMN2 splice enh: 17.8µM*

How did NS(=O)(=O)c1ccc(N=Nc2c(O)[nH]c(=S)[nH]c2=O)cc1 do in these assays?
Rab9 prom act: 8.8%; FLuc counter: inconclusive; NPC1 prom act: -0.8%; ELG1 genotoxic: -2.8%

How did Nc1ccccc1C(=O)OCC(=O)N1CCc2ccccc21 do in these assays?
Rab9 prom act: 2.51µM*; FLuc counter: 9.53µM*; NPC1 prom act: inconclusive; ELG1 genotoxic: 9.2µM*; SMN2 splice enh: 35.0%

How did O=c1[nH]c(=S)[nH]c(O)c1N=Nc1ccc(OC(F)F)cc1 do in these assays?
Rab9 prom act: 2µM*; FLuc counter: 5.36µM*; NPC1 prom act: inconclusive; ELG1 genotoxic: inconclusive; SMN2 splice enh: 12.6µM*

How did O=C(O)c1cc[c]([Hg][S]c2ncnc3nc[nH]c23)cc1 do in these assays?
SMN2 splice enh: -26.7%[9.22 µM]

What do the screens show for `Cc1cc(C(=O)CS(=O)(=O)c2ccccc2)cc(C)c1OC(=O)N(C)C`?
Rab9 prom act: 0.794µM*; FLuc counter: 6.75µM*; NPC1 prom act: 3.16µM*; ELG1 genotoxic: 2.6%; SMN2 splice enh: 10µM*

Screening data as filed in PubChem BioAssay.
